In PubChem BioAssay (EPA / NIEHS):
Activity calls are given as the source filed them. Rule for the calls: active = hit-call score of the fitted dose curve at least 0.9, where 1 is the maximum; inactive = score below 0.9.

Assay: CEETOX_H295R_MTT_cell_viability: Viability Assessment in the CeeTox HT-H295R MTT Assay (AID 2283718);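 for AC50: curve fitted both ways so AC50 may mark viability loss or gain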
Description: CEETOX_H295R is a cell-based, multiplexed-readout assay that uses H295R, a human adrenal gland cell line, with measurements taken at 48 hours after chemical dosing in a 96-well plate.CEETOX_H295R_MTT_cell_viability is one of 23 assay component(s) measured or calculated from the CEETOX_H295R assay. It is designed to make measurements of cell number, a form of viability reporter, as detected with […] signals by MTT cytotoxicity assay technology.The assay component endpoint CEETOX_H295R_MTT_cell_viability was analyzed with bidirectional fitting relation to DMSO as the negative control and baseline of activity. Using a type of viability reporter in the MTT cytotoxicity assay, gain or loss-of-signal activity can be used to monitor cellular processes to understand changes in proliferation. To generalize the intended target to other relatable targets, this assay endpoint is annotated to cell cycle, where the subfamily is proliferation.
Cell culture and media preparation procedures were conducted in accordance with OECD Test No. 456 guidelines, with minor modifications. H295R cells (ATCC CRL-2128) were expanded for 5 passages and frozen in batches in liquid nitrogen. Prior to the steroidogenesis assay, H295R cells were thawed and passed at least 4 times. The maximum passage was 10. Cells were maintained in a 1:1 mixture of DMEM/F12 supplemented with 5ml/L ITS+ Premix (BD Bioscience) and 12.5 ml/L Nu-Serum (BD Bioscience). After seeding cells into 96-well plates at 50-60% confluency, cells were allowed to adhere overnight. Prior to chemical testing, culture medium was replaced with 175 uL medium containing 10 uM forskolin to stimulate steroidogenesis for 48 hours. Following prestimulation, forskolin medium was replaced with medium containing test chemical solubilized in DMSO (ensuring a final concentration of 0.1% DMSO). Test chemicals were incubated for 48 hours, then the medium was removed and split into 2 vials containing approximately 75uL each, and stored at -80 C prior to hormone analysis. For steroid quantification, media samples were shipped to OpAns, LLC (Durham, NC) on dry ice, and samples were thawed to room temperature prior to liquid-liquid extraction. Steroid hormones were extracted from media samples using methyl tertbutyl ether (MTBE). An extra derivatization with dansyl chloride was included for estrogen (estrone and estradiol) detection only. Steroid hormones were separated by HPLC, eluted using a reverse phase C18 gradient with electrospray positive ionization, followed by quantification by tandem mass spectrometry (MS/MS). Data were acquired on a MassHunter Workstation Acquisition version B03.01 (Agilent Technologies, Inc.) and processed using MassHunter Quantitative Analysis for QQQ. Accuracy was determined for each hormone analyte from 3 standards to determine upper and lower limits of quantification (ULOQ and LLOQ, respectively) using a 7-point standard curve. Precision and accuracy of the extraction and quantification methods were calculated as the percent relative standard deviation (%RSD) of the spiked standards and percent spiked standard recovered, respectively. The goal was to achieve 100% accuracy (i.e., recover all spiked-in standard at quantification with minimal loss during run time) and good precision (i.e., have %RSD <15% to ensure reproducibility). Test medium was removed following chemical exposure, and cell viability was evaluated in the same wells by MTT. MTT procedures were as follows: after removal of test medium, 500 uL of 0.5 mg/ml of 3-[4,5-dimethylthiazol-2-y]2,5-diphenyltetrazoliumbromide solution was added to the cells. Following a 4-hour incubation at 37 C and 5% CO2 to allow formazan-crystal formation, the MTT solution was removed and blue formazan salt crystals were solubilized using 500uL anhydrous isopropanol with shaking for 20 minutes. Absorbance was read at 570 and 650nm using a Packard Fusion microplate reader. […]
With `CC[C@H]1CC[C@H](NCc2cc3c(cc2OC)[C@H]2C[C@H]2C(=O)N3C)[C@H](c2ccccc2)N1` the outcome was “inactive”.
In the case of `COc1cccc(-c2ccc(/C=C\CN3CCCCCC3)cc2Cl)c1`, the outcome is reported as “inactive”.
In the case of `CCOc1cccc(-n2cc(C(=O)N3CCN(c4cc(C(=O)O)c5ccccc5c4)CC3)nc2-c2ccc(C)cc2)c1`, the outcome is reported as “inactive”.
For `COC(=O)c1c(Cl)c(Cl)c(C(=O)OC)c(Cl)c1Cl`, the outcome was “inactive”.
With `C=CCCCCCCCCC(=O)O` the outcome was “inactive”.
With `CC1=CC(=O)CC(C)(C)C1` the outcome was “inactive”.
With `CN(C)c1ccc(Cc2ccc(N(C)C)cc2)cc1` the outcome was “inactive”.
For `O=C(O)c1cccc(N(Cc2cccnc2)c2ccc(OC(F)F)c(OC(F)F)c2)c1`, the outcome was “inactive”.
For `COc1ccc(-n2nc(C(F)F)cc2-c2ccc(S(C)=O)cc2)cc1` (stereo unspecified), the outcome was “inactive”.
With `CCCCCCCCCCCCCCCO` the AC50 was 0.0667 µM (active).
In the case of `CC[C@H](C)C(=O)O[C@H]1C[C@@H](C)C=C2C=C[C@H](C)[C@H](CC[C@@H]3C[C@@H](O)CC(=O)O3)[C@H]21`, the outcome is reported as “inactive”.
In the case of `O=C(NS(=O)(=O)/C=C/c1ccccc1)c1ccc(F)cc1Cl`, the AC50 is reported as 11.2 µM (active).
With `CC(C)CC(C)(O)C#CC(C)(O)CC(C)C` (stereo unspecified) the outcome was “inactive”.
For `CCC(C)(C)C(=O)O[C@H]1C[C@@H](C)C=C2C=C[C@H](C)[C@H](CC[C@@H]3C[C@@H](O)CC(=O)O3)[C@H]21`, the outcome was “inactive”.
For `Cc1c(-c2cccnc2)c2ccccc2n1CCCCC(=O)O`, the outcome was “inactive”.
In the case of `CCCCCCCCO`, the outcome is reported as “inactive”.
For `Fc1ccccc1[C@@H](F)COC1CCC(Nc2ncnc3[nH]ncc23)CC1` (stereo partly specified), the AC50 was 6.77 µM (active).
For `O=c1[nH]c2ccc(S(=O)CCN3CCC(Cc4ccc(F)cc4)CC3)cc2o1` (stereo unspecified), the outcome was “inactive”.
With `CC(C)=CCC/C(C)=C\CO` the outcome was “inactive”.
In the case of `C[C@](N)(Cc1ccc(O)c(O)c1)C(=O)O`, the outcome is reported as “inactive”.
For `Cc1ccc(N)cc1O`, the outcome was “inactive”.
In the case of `CC(C)(O)c1coc(S(=O)(=O)NC(=O)Nc2c3c(cc4c2CCC4)CCC3)c1`, the outcome is reported as “inactive”.
For `Nc1ccc(Nc2ccccc2)cc1`, the outcome was “inactive”.
For `CCOC(=O)c1ccc(C2CCC(NC[C@H](O)COc3ccc(O)c(NS(C)(=O)=O)c3)CC2)cc1` (stereo partly specified), the outcome was “inactive”.
In the case of `Oc1ccc2c(c1)-c1ccccc1C2`, the AC50 is reported as 32.8 µM (active).
For `Cn1c(=O)cc(Oc2ccc(F)cc2F)c2cnc(NCC(C)(C)O)nc21`, the outcome was “inactive”.
With `CCCCC(CC)COC(=O)c1ccc(C(=O)OCC(CC)CCCC)cc1` (stereo unspecified) the outcome was “inactive”.
In the case of `COc1ccc(/C=C/S(=O)(=O)NC(=O)c2ccc(C)cc2Cl)cc1`, the AC50 is reported as 3.37 µM (active).
In the case of `CNS(=O)(=O)c1cc(C(=O)N2CCC(CCN3C4CCC3CC(n3c(C)nc5ccccc53)C4)(c3cccc(F)c3)CC2)c(Cl)cc1F` (stereo unspecified), the outcome is reported as “inactive”.
For `CC(C)c1cccc(C(C)C)c1N1C(=O)c2ccc(O)cc2C1=O`, the AC50 was 3.83 µM (active).
In the case of `Cc1ccc(O)cc1`, the outcome is reported as “inactive”.
